Experimental data: PubChem BioAssay AID2314 (National Center for Advancing Translational Sciences (NCATS), 2010)
Screen size: about 300,000 compounds; about 37,000 (12%) were called active. Cut-off read from the data, not from the text of the source: active = max response mostly above about 13% (no sharp cut-off); inactive = mostly below about 14%. The full list was thinned out, with actives kept by preference.

Test: Cycloheximide Counterscreen for Small Molecule Inhibitors of Shiga Toxin; note: read at 38.3 µM for the half of the compounds with a filed dose; 0% is about no effect
Details: cell reporter, cycloheximide protein synthesis inhibition counterscreen; stronger effect = higher value

| SMILES | max response |
| --- | --- |
| CC1CCCCC1NC(=O)CCS(=O)(=O)c1ccc2c(c1)NC(=O)CO2 (stereo unspecified) | -2.74% (inactive) |
| O=C(Nn1cnnc1)c1ccc([N+](=O)[O-])cc1 | -3.89% (inactive) |
| CN1CCc2ccccc2C1Cc1ccccc1NC(=O)c1sc2ccccc2c1Cl (stereo unspecified) | 5.79% (inactive) |
| Cc1cc[n+](-c2[nH]c(=O)sc2/C=N/NC(=O)c2ccccc2[O-])cc1C | 1.3% (inactive) |
| CCc1ccccc1NC(=O)c1ccc2c(c1)CCN2S(C)(=O)=O | -1.1% (inactive) |
| CCCCc1nc2cc(C(=O)N3CCCCC3CCO)ccc2o1 (stereo unspecified) | 45.9% (active) |
| O=C(CSc1ccc(-c2ccccc2)nn1)NCC1CCCO1 (stereo unspecified) | 8.54% (inactive) |
| Cc1ccc(Cn2c(C)nc3c(c2=O)c2nc4ccccc4nc2n3Cc2ccco2)cc1 | 15.8% (active) |
| O=C(O)CCC(=O)N(Cc1ccccc1)Cc1ccccc1 | -1.7% (inactive) |
| O=C(Nc1cc(N2CCOCC2)ncn1)NC1(C(F)(F)F)Oc2ccc(Cl)cc2O1 (stereo unspecified) | 45.4% (active) |
| Brc1ccccc1/C=N/Nc1nc2ccccc2o1 | 35.3% (active) |
| CCOc1cc(-c2cc(-c3ccc(NC(C)=O)cc3)nc(N)c2C#N)ccc1O | -3.59% (inactive) |
| CCOc1ccc(C(=O)Nc2cccc(SC)c2)cc1 | 43.4% (active) |
| CC(C)C[C@H]1CN=C(Nc2ccccc2)N1CC1CCCCC1 | -4.32% (inactive) |
| CC(C)Sc1nnc([C@H](Cc2ccccc2)NC(=O)OC(C)(C)C)o1 | -2% (inactive) |
| Cc1nc(-c2ccc([N+](=O)[O-])cc2)c(-c2ccccc2)o1 | -2.35% (inactive) |
| CCOc1ccccc1OCCCNCc1ccccc1 | -2.14% (inactive) |
| O=C(Nc1ccccc1Cl)Nc1cccc2cccnc12 | 31.2% (active) |
| O=c1cc(Cl)c2ccccc2n1-c1ccccc1 | -3.75% (inactive) |
| CCC(=O)NC(=S)Nc1ccc(NC(=O)c2ccco2)c(Cl)c1 | 16.5% (inactive) |
| c1ccc2sc(C3CCCNC3)nc2c1 (stereo unspecified) | 30.8% (active) |

| SMILES | max response |
| --- | --- |
| CCn1c(SCC(=O)Nc2nc3ccc(OC)cc3s2)nnc1-c1ccoc1C | 23.1% (active) |
| Cc1ccc(S(=O)(=O)N2CCC(=O)N([C@H](COCc3ccccc3)Cc3ccccc3)CC2)cc1 | 7.08% (inactive) |
| CC1(C)CC(CC(=O)O)C(=O)O1 (stereo unspecified) | -0.893% (inactive) |
| COc1ccccc1NC(=O)CSc1nnc(CNC(=O)c2ccccc2F)o1 | 1.71% (inactive) |
| COc1cccc(NC(=O)C(C)Oc2ccccc2)c1 (stereo unspecified) | 4.2% (inactive) |
| COC(=O)C1[C@H]2SC(C)(C)C(C(=O)OC)N2C(=O)N1Cc1nc2ccccc2s1 (stereo partly specified) | 0.765% (inactive) |
| Cc1nn(Cc2ccc(Cl)cc2)c(Cl)c1/C=N/NC(=O)c1cccnc1 | -2.03% (inactive) |
| CSc1ccccc1NC(=O)CN(C)CC(=O)Nc1cccc(Br)c1 | 1.62% (inactive) |
| O=C(CN1CCN(c2ncccn2)CC1)Nc1ccccc1C(F)(F)F | -6.89% (inactive) |
| O=C(Cn1nc(C(F)(F)F)c2c1CCC2)NCc1ccc(F)cc1 | 0.318% (inactive) |
| CCS(=O)(=O)C1=NSC2=NC(=O)/C(=C\c3cc(C)n(-c4cccc(OC)c4)c3C)C(=N)N21 | 3.96% (inactive) |
| Cc1ccccc1N1CCN(CC(=O)NCc2ccc(Cl)cc2)CC1 | -1.19% (inactive) |
| COc1cc(/C=N/NC(=S)Nc2cccnc2)cc(OC)c1O | 14% (inactive) |
| C/C(=N\NC(=O)c1ccc2ccccc2c1)c1cccnc1 | 34.4% (active) |
| Cc1cccc(CSc2nc3c(c(=O)n2C)SCC3)c1 | 8.73% (inactive) |
| O=C1C2C3C=CC(C4CC34)C2C(=O)N1/N=C/c1ccc(-c2ccccc2[N+](=O)[O-])o1 (stereo unspecified) | 13.3% (active) |
| COc1ccc(NC(=O)N2CCC3(CC2)OCCO3)c(OC)c1 | 0.567% (inactive) |
| CC1(C)N=C(c2ccccn2)C(C)(C)N1O | -7.15% (inactive) |
| COc1cc2c(C(=O)N(C)c3cc(Cl)ccc3OC)cn(C)c(=O)c2cc1OC | -3.47% (inactive) |
| CN(C)C(=O)Cn1c(=O)n(S(=O)(=O)c2ccccc2)c2ccccc21 | -2.7% (inactive) |
| O=C(NCc1ccco1)c1ccc([N+](=O)[O-])cc1Cl | -2.66% (inactive) |

| SMILES | max response |
| --- | --- |
| O=C(CN1C(=O)NC(Cc2ccccc2)(Cc2ccccc2)C1=O)NCC1CCCCC1 | -2.12% (inactive) |
| COc1ccc(N(C(=O)c2ccc(C)cc2)S(=O)(=O)c2cccs2)cc1 | 10.9% (inactive) |
| Cc1ccc(S(=O)(=O)N(CC(=O)NN=C2CCN(C)CC2)c2ccc(F)cc2)cc1 | -0.935% (inactive) |
| Cc1ccc(C(=O)OCc2nc(N)nc(Nc3ccccc3C)n2)cc1 | -0.878% (inactive) |
| CCc1nc2ccccc2c(C(=O)OC2CCCCC2=O)c1C (stereo unspecified) | 8.91% (inactive) |
| COCC1CCN(C(=O)C2CCC(=O)N(Cc3cccc(C(F)(F)F)c3)C2)CC1 (stereo unspecified) | 29.7% (active) |
| CCNC(=S)NNC(=O)c1ccc2ncccc2c1 | 23.2% (inactive) |
| COC(=O)c1c(CCl)noc1C(=O)NC(C)C | -0.666% (inactive) |
| O=C(NCCS(=O)(=O)N1CCN(c2ccccc2F)CC1)c1ccc(Br)o1 | 8.75% (inactive) |
| Cc1ccnc(NC(=O)C2CCN(S(=O)(=O)c3c(C)c(C)cc(C)c3C)CC2)c1 | 13.3% (active) |
| CCc1ccc(N(C(=O)c2csnn2)C(C(=O)NC2CCCCC2)c2ccncc2)cc1 (stereo unspecified) | 8.95% (inactive) |
| C=CCSc1nsc(NC(=O)Nc2cccc(C(C)=O)c2)n1 | 15.7% (active) |
| O=C(NCCCn1ccnc1)C1CCCN(S(=O)(=O)c2cc(Cl)ccc2Cl)C1 (stereo unspecified) | -4.82% (inactive) |
| Nc1nnc(SCn2nnc3ccccc3c2=O)s1 | 13.9% (inactive) |
| CC(=O)NS(=O)(=O)c1ccc(NC(=O)C2C3C=CC(C3)C2C(=O)O)cc1 (stereo unspecified) | -2.43% (inactive) |
| Cc1cc(C)n(CC(O)COc2ccc(C(C)(C)C)cc2)n1 (stereo unspecified) | 10.5% (inactive) |
| O=C1C2C(c3ccccc3)CC=CC2C(c2ccoc2)N1Cc1ccccc1 (stereo unspecified) | 0.409% (inactive) |
| CCCc1nc(-c2cc3cc(C)ccc3[nH]c2=O)no1 | 2.4% (inactive) |
| c1ccc(Cc2cc[n+](Cc3ccccc3)cc2)cc1 | -3.55% (inactive) |
